This is an account of results in PubChem BioAssay.

As a reminder, the viability is a read-out of living cells in per cent, often relative to untreated cells.

Test [1] can be described thus: Wnt pathway potentiators raising nuclear beta-catenin – imaging, WNT3A-conditioned medium, mouse C2C12, NPC library, primary screen (AID 1117326; in the data active means nuclear beta-catenin stimulation mostly above about 4.2%, no sharp cut-off; inactive means mostly below about 10%). To be noted: stronger effect = higher value.
The nature of test [2]: stimulators of insulin release from INS-1E, primary screen, cell-based, 5 mM glucose, NPC library (AID 1117329;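 active means compound raises insulin release from rat beta cells at 5 mM glucose, no numeric limit stated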). To be noted: rat INS-1E insulin secretion, at 10 µM, stronger effect = higher value.
The nature of test [3]: growth inhibition of GSK3B-pretreated HCT116 cells – cell-based, CellTiter-Glo, 0.2 to 20 µM (AID 1117336;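 active means compounds lowering colon cancer cell viability after pretreatment blocking the GSK3B kinase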). To be noted: HCT116 viability after GSK3B inhibitor, at 20 µM, stronger effect = higher value.
Test [4] is described as follows: inhibition of endothelial tube formation, primary screen, imaging, VEGF stimulated, CD31 staining, tube area, NPC library (AID 1117340;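 active means compound that reduces growth-factor-driven endothelial tube area in a mixed cell culture, no cutoff stated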). To be noted: VEGF-stimulated ADSC/ECFC co-culture, at 10 µM, stronger effect = higher value.
Test [5] can be described thus: GLP1 release stimulators, primary, NCI-H716, NPC library (AID 1117341;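 active means compound raises GLP1 secretion from the human gut endocrine cells, with no numeric limit stated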). To be noted: NCI-H716 cells, at 10 µM, stronger effect = higher value.
The nature of test [6]: HCT116 colon cancer cell growth inhibition, primary screen, CellTiter-Glo luminescence, NPC library (AID 1117342;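 active means compounds that lower survival of HCT116 colon cancer cells in the luminescence readout, no numeric limit stated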). To be noted: at 20 µM (top of the series).
A short description of test [7]: reduced SW480 viability measured with CellTiter-Glo, NPC library, primary (AID 1117343;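 active means compounds that lower viability of the colon cancer cells in the luminescence readout, with no numeric limit stated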). To be noted: CellTiter-Glo luminescence; at 20 µM (top of the series) unless noted.
The nature of test [8]: NPC library primary testing for decreased DLD-1 cell viability via CellTiter-Glo (AID 1117346;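 active means compounds that lower survival of DLD-1 colon cancer cells in the luminescence readout, no cutoff given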). To be noted: DLD-1 viability, CellTiter-Glo luminescence; at 20 µM (top of the series). On the technique in general: Cellular ATP, detected with luciferase, serves as a proxy for viable cell number.
Test [9] is described as follows: EMT-state selective cytotoxicity in co-culture – imaging, PC-3E GFP, TEM4-18 mCherry, primary screen (AID 1345086;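 active means compounds killing one labelled cell type while sparing the other, by normalised counts and ratio limits, not self-fluorescent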;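 on all read-outs here: cells exposed to compound for 72 h before imaging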;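 on red/green cell ratio (normalised): normalised mesenchymal count divided by normalised epithelial count so high means epithelial killing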). To be noted: PC-3E GFP / TEM4-18 mCherry co-culture, imaging cell counts, at 1 µM; for red/green cell ratio (normalised): actives lie on both sides, counts scaled to control wells, 1 = unselective.
The nature of test [10]: viability loss with induced miR-34 in A549 – imaging, A549 dox-inducible miR-34, nuclei and caspase counts, primary screen (AID 1347080). To be noted: A549 miR-34 inducible, Hoechst nuclei count, 48 h.
Test [11] concerns the target NAD(+) hydrolase SARM1 (Homo sapiens) (UniProt Q6SZW1). Put plainly: blocking NAD cleavage by SARM1 SAM-TIR – cell lysate, NAD-Glo luminescence (AID 1508614;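 active means compound whose remaining NAD level is above about 45 nM, limit read from the data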). To be noted: SAM-TIR HEK293T lysate NADase, at 1 µM, stronger effect = higher value.
Test [12] can be described thus: P. berghei load reduction in hepatocytes – cell-based, HepG2, luciferase luminescence, HepG2 viability, primary screen (AID 624349; in the data active means parasite load remaining mostly below about 12%, no sharp cut-off; inactive means mostly above about 10%;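 further: 100% = mean of DMSO negative control wells on the same plate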). To be noted: P. berghei liver stage in HepG2, luciferase luminescence, concentration not given here; parasite load remaining: stronger effect = lower value; viability: measured here: HepG2 viability without parasites.
Test [13] is described as follows: MELAS cybrid and Rieske KO viability enhancers – cell-based, MELAS cybrids, Rieske KO mouse fibroblasts, CellTiter-Glo, primary screen (AID 1508586;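 active means mean z-score across replicates of 1.96 or higher in either the MELAS or the Rieske mutant cell line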;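 further: z relative to plate mean and SD of compound and empty wells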). To be noted: low glucose.
[14] abbreviates: measured here: epithelial PC-3E GFP cell survival.
Setting [15] is: measured here: mesenchymal TEM4-18 mCherry cell survival.
The mark [16] stands for this setting: stronger effect = lower value, cell number ratio, induced over uninduced.
Setting [17] is: measured here: relative caspase fold change +Dox/-Dox.
The mark [18] stands for this setting: measured here: total cells with miR-34 induction, stronger effect = lower value.
[19] abbreviates: measured here: total cells without miR-34 induction.

Each structure is given as a SMILES string. Where “and” joins values, the source holds several entries; their conditions need not be identical. Equal values may be shown once. Calls of active or inactive are those of the source.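 How the source made its calls, unless noted: active means compounds whose cell count with miR-34 switched on is under 0.7 times the count with it off; inactive means the rest.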

Sequence of NAD(+) hydrolase SARM1 (Homo sapiens) (Q6SZW1 whole entry, looked up): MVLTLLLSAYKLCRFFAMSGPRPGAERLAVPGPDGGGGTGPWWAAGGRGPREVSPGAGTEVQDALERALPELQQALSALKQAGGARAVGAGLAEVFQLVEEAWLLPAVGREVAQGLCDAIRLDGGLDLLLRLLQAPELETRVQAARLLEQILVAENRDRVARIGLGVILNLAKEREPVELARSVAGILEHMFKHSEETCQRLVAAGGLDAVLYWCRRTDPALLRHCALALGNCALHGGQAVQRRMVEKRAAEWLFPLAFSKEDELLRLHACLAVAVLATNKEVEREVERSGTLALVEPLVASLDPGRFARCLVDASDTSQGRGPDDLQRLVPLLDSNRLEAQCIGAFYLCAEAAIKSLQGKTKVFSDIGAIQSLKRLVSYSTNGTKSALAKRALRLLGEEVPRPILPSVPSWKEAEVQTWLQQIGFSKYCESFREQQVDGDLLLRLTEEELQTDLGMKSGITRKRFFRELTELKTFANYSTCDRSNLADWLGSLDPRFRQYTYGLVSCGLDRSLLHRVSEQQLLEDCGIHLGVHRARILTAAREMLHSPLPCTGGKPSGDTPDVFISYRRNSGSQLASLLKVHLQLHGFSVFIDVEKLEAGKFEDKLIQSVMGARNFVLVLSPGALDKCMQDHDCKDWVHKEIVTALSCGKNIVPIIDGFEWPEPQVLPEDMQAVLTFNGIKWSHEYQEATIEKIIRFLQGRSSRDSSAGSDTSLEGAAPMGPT

Turning to `O=S(=O)(O)c1cc(I)c(O)c2ncccc12`, the nuclear beta-catenin stimulation in test [1] (at 10 µM) was -0.8% (inactive); in [1] (stimulation, at 2 µM), -0.5%. In addition, in test [2], the insulin secretion stimulation is -0.3% (inactive). In addition, in test [3], the viability decrease is 62.2% (active). For the same compound, the tube area decrease in test [4] was -5.5% (inactive). Moreover, in test [5], the GLP1 secretion stimulation is -2.6% (inactive). Moreover, the inhibition of viability in test [6] is 41% (inactive). Moreover, the viability decrease (inhibition) is 77.9% (active) in [7] and 53.4% (active) in test [8]. Besides, the red/green cell ratio (normalised) in [9] was 1 (inactive). The normalised cell number in test [9] (setting [14]) was 1.1; in test [9] (setting [15]), 1.11. For the same compound, the fold change was 1.07 (inactive) in test [10] (setting [16]) and 0.778 in [10] (setting [17]). The cell count in [10] (setting [18]) is 5970; in test [10] (setting [19]), 5570. In addition, the remaining NAD in [11] is 10 nM (inactive).

Regarding `CC(C)COC(=O)c1ccc(N)cc1`, the nuclear beta-catenin stimulation in test [1] (at 10 µM) was 0.2% (inactive); in test [1] (stimulation, at 2 µM) it was 0.4%. In addition, the insulin secretion stimulation in test [2] is -1.9% (inactive). Further, the viability decrease in test [3] was -5.95% (inactive). Further, the tube area decrease in test [4] was 0.5% (inactive). For the same compound, in test [5], the GLP1 secretion stimulation is 0.9% (inactive). In test [6], the inhibition of viability is 6.2% (inactive). Also, the viability decrease (inhibition) in [7] is 61.3% (active); in [8], 12.5% (inactive). Further, the red/green cell ratio (normalised) in [9] was 1.09 (inactive). Further, the normalised cell number in [9] (setting [14]) came to 0.86; in test [9] (setting [15]) it was 0.93. For the same compound, the fold change was 0.964 (inactive) in test [10] (setting [16]) and 0.986 in [10] (setting [17]). Further, the cell count was found to be 8750 in test [10] (setting [18]) and 9080 in [10] (setting [19]). In addition, the remaining NAD in test [11] was 10 nM (inactive).

As for `O=S(=O)(O)CCCS(=O)(=O)O`, the nuclear beta-catenin stimulation in test [1] (at 10 µM) was -2.1% (inactive); in test [1] (stimulation, at 2 µM) it was -0.3%. Besides, in test [2], the insulin secretion stimulation was 2.9% (inactive). Further, the viability decrease in test [3] is -15.7% (inactive). Besides, the tube area decrease in test [4] is -1.1% (inactive). Besides, the GLP1 secretion stimulation in test [5] was -2.7% (inactive). Besides, in [6], the inhibition of viability is -1.7% (inactive). The viability decrease (inhibition) is -9.3% (inactive) in [7] and -13.5% (inactive) in [8]. In addition, the red/green cell ratio (normalised) in test [9] was 0.74 (inactive). The normalised cell number in test [9] (setting [14]) was 1.27; in test [9] (setting [15]), 0.94. Besides, the fold change in test [10] (setting [16]) was 0.939 (inactive); in test [10] (setting [17]), 1.14. Further, the cell count in test [10] (setting [18]) stood at 9300; in test [10] (setting [19]) it was 9900. Further, in test [11], the remaining NAD was 10 nM (inactive).

Regarding `CN(C)CC/C=C1\c2ccccc2Sc2ccc(Cl)cc21`, the parasite load remaining in test [12] is 79% (inactive) and 61.2% (inactive) and 17.9% (inactive). Further, in test [12], the viability is 83.4% and 97.6% and 84.5%. The nuclear beta-catenin stimulation was 1.8% (inactive) in [1] (at 10 µM) and 0.5% in test [1] (stimulation, at 2 µM). In [2], the insulin secretion stimulation is 20.8% (active). Moreover, the viability decrease in test [3] was 51.1% (active). Further, the tube area decrease in [4] was 42.6% (active). Moreover, the GLP1 secretion stimulation in test [5] is 15.7% (inactive). Moreover, the inhibition of viability in test [6] is 94.8% (active). The viability decrease (inhibition) is 127% (active) in test [7] and 98.6% (active) in [8]. Besides, in test [9], the red/green cell ratio (normalised) is 1.04 (inactive). Also, the normalised cell number amounted to 1.11 in test [9] (setting [14]) and 1.16 in [9] (setting [15]). The fold change was 0.848 (inactive) and 0.855 (inactive) in test [10] (setting [16]); 1.41 and 2.28 in test [10] (setting [17]). The cell count in [10] (setting [18]) was 6900 and 9070; in test [10] (setting [19]), 8140 and 10600. The z-score is 0.287 (inactive) in test [13] (MELAS cybrid survival, CellTiter-Glo 48 h, stronger effect = higher value) and 0.968 in test [13] (Rieske KO mouse fibroblast survival, CellTiter-Glo 72 h).

Regarding `NC(=O)NS(=O)(=O)c1ccc(N)cc1`, the nuclear beta-catenin stimulation is -1.6% (inactive) in [1] (at 10 µM) and 0.3% in test [1] (stimulation, at 2 µM). Further, the insulin secretion stimulation in test [2] is 5.8% (inactive). Besides, in test [3], the viability decrease is -1.6% (inactive). Moreover, the tube area decrease in test [4] was -10.6% (inactive). Also, the GLP1 secretion stimulation in [5] is -4.5% (inactive). Also, in test [6], the inhibition of viability is 6.1% (inactive). Besides, the values for the viability decrease (inhibition) in test [7] and in test [8] were 75.8% (active) and -12.6% (inactive), respectively. The red/green cell ratio (normalised) in test [9] was 0.74 (inactive). The normalised cell number in test [9] (setting [14]) was 1.37; in test [9] (setting [15]), 1.02. In addition, the values for the fold change in [10] (setting [16]) and in test [10] (setting [17]) were 0.96 (inactive) and 0.945, respectively. Further, the cell count in test [10] (setting [18]) was found to be 8990; in test [10] (setting [19]), 9360. Besides, the remaining NAD in test [11] is 10 nM (inactive).
